Screens: PubChem BioAssay, National Center for Advancing Translational Sciences (NCATS)
This is a sample that favours compounds with a hit; in the whole collection about 7.8% have one here.
HCV inhibitor: inhibitors of hepatitis C virus infection; Huh7.5.1 HCVcc-Cre infection, luciferase reporter, 44 h; Potency, µM (series often up to 41.8 µM), for inactives: top-dose activity change, negative = inhibition, hits mostly inhibitors; 3.4% of 340,000 active; AID 651820; active = well fitted inhibition curve with a large enough effect; inconclusive = small, poorly fitted or top-dose-only effect, or another doubt; inactive = no such curve, though single readings can be large or run the other way; also: potency is read from the fitted curve at half-maximal effect
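Compounds are dispensed onto cells plated 4 h earlier at 1,000 per well, with HCVcc-Cre virus (about 0.5 moi) added next. Following 44 h of culture, luminescent signal is measured for 15 sec after 15 min with substrate at room temperature.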
LASV entry inh: inhibitors of Lassa virus binding or cell entry; Potency, µM (titrated, usually from 37.9 µM), for the others: at the top dose activity change, negative = inhibition, actives largely listed as inhibitors; Lassa virus pseudotype entry inhibition, cell reporter; 1.2% of 300,000 active; calls by dose curve; tested in HEK293 cells; also: potency is read from the fitted curve at half-maximal effect; nearly all actives have a fitted effect of over 50% in size
Marburg entry inh: inhibitors of Marburg virus binding or cell entry. Marburg virus pseudotyped entry inhibition, cell reporter. Potency, µM (top dose mostly 37.8 µM), for the others: at the highest dose activity change, negative = inhibition, hits mostly inhibitors. 1.8% of 300,000 active. AID 540276; calls by dose curve; tested in HEK293 cells; also: potency is read from the fitted curve at half-maximal effect
VACV Venus inh: vaccinia inhibition (Venus reporter); Vaccinia virus Venus reporter expression, fluorescence; 0.46% of 330,000 active; Potency, µM (highest dose often 36.5 µM), inactives show top-dose activity change, negative = inhibition, most hits filed as inhibitors; calls by dose curve; tested in A549 cells; also: potency is read from the fitted curve at half-maximal effect; nearly all actives have a fitted effect of over 30% in size
HCMV inh: blocks human cytomegalovirus replication. 4.5% of 410,000 active. activity change, negative = inhibition, % at 57.5 µM. AID 1259415. HFF cells, HCMV-luciferase reporter, 72 h; stronger effect = lower value; in the data active = activity change below about -60%; inconclusive = no clear call, values can overlap the other calls; inactive = above about -39%
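Two-dose cell screen: HFF monolayers treated with compounds and infected with luciferase-expressing HCMV at 1 PFU/cell, 72 h at 37C, then lysed for luciferase measurement.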
VACV mCherry inh: vaccinia inhibition (mCherry reporter); Vaccinia virus mCherry reporter infection, fluorescence; Potency, µM (titrated, usually from 36.5 µM), without a hit: at the highest dose activity change, negative = inhibition, usual class: inhibitors; 0.63% of 310,000 active; AID 720579; calls by dose curve; tested in A549 cells; also: potency is read from the fitted curve at half-maximal effect; nearly all actives have a fitted effect of over 35% in size
Starred values were filed as active, the others as inactive; i = inactive; ? = inconclusive; . = no result given; [ ] = dose if it differs, or a comment. % is scaled to controls: 0 for no effect and ±100 for the full control effect.

SMILES	HCV inhibitor	LASV entry inh	Marburg entry inh	VACV Venus inh	HCMV inh	VACV mCherry inh
Cc1ccc(Cl)cc1NC(=O)CSc1ccc(C(=O)O)cn1	.	1%[46.1 µM]	-5%[46.1 µM]	-3%	3	-15%
CCOC(=O)c1sc2ccccc2c1S(=O)(=O)Nc1ccc(N(C)C)cc1	.	-12%[46.1 µM]	.	-4%	-20	-5%
CCN(CCn1cccn1)C(=O)CC1C(=O)NCCN1Cc1ccc(F)c(F)c1 (stereo not given)	6%	17%	0%	0%	-15	-5%
O=C(Nc1ccc(Cc2ccncc2)cc1)c1ccc([N+](=O)[O-])o1	?	?	?	?	-101*	10µM*
Cc1nc(SC(C)C(=O)Nc2ccccc2Cl)cc(-c2ccccc2)n1 (stereo not given)	.	?	?	-6%	-70*	-4%
CCC[C@H](N[C@@H](CCC)[C@H](O)c1ccccc1)[C@H](O)c1ccccc1	1%	-28%[46.1 µM]	8.9µM*	0%	?	-20%
COc1ccc(C(=O)N2CCc3cc(OC)c(OC)cc3C2c2ccc(OC)c(OC)c2)cc1 (stereo not given)	12%	5µM*	?	-25%	42	-18%
CCOC(=O)c1c(C)n(CCNC(C)=O)c2ccc(OC)cc12	-8%	-11%	-22%	-10%	28	-11%
OCCN1CCN(c2ncnc3ccc(Br)cc23)CC1	0%	.	.	-10%	-78*	i
c1ccc(-c2nnsc2-c2ncc[nH]2)cc1	8%	11%	?	-6%	-15	-6%
Cc1cc(C)cc([C@H]2C[C@]34CN(C(=O)OC(C)(C)C)S(=O)(=O)[C@H]3C[C@H]2O4)c1	.	.	.	.	-12	.
Cc1cc(C)cc(-n2cc(C(=O)O)c(=O)cc2C)c1	11%	10%[46.1 µM]	?	-1%	-80*	-1%
CCCN1CCc2cccc3c2C1Cc1ccc(O)c(O)c1-3 (stereo not given)	.	.	?	-9%	.	i
Cc1cc(C(C)(C)C)cc(C)c1C[n+]1ccc2ccccc2c1	?	.	.	.	-96*	.
Cc1ccc(C(=O)Nc2ccc(F)c(S(=O)(=O)N3CCOCC3)c2)s1	?	.	.	.	-3	.
Cc1[nH]n(-c2ccccc2)c(=O)c1C(C[N+](=O)[O-])c1ccccc1Cl (stereo not given)	2%	5%	35%	-10%	8	-13%
Cc1ccccc1NC(=O)CCS(=O)(=O)c1ccc(Br)cc1	6%	.	.	.	-24	.
CC(C)(C)c1ccc(S(=O)(=O)NCc2ccc3c(c2)CCN3C(=O)c2ccccc2)cc1	.	?	.	-22%	?	-29%
Cc1cc(C)n2nc(C(=O)N/N=C/c3ccccc3Cl)nc2n1	-2%	-3%	?	-17%	69	-9%
CCc1ccc(/C=C2\SC(=S)N(CCCC(=O)N3CCCC3)C2=O)cc1	.	.	.	?	-99*	?
CCCCNc1nc(Nc2ccc(C)c(Cl)c2)c2cnn(C)c2n1	13µM*	.	.	.	1	.
CC1=CC(O)C(O)C2(C)C1CC1OC(=O)CC3C(C)C(O)C(=O)C2C13CO (stereo not given)	?	-15%	?	6.3µM*	.	8.9µM*
Oc1ccc(C[C@@H]2CNCCN2CCc2cc(C(F)(F)F)cc(C(F)(F)F)c2)cc1	?	.	.	10µM*	12	14µM*
CC=COC(=O)N[C@@H](c1ccccc1)[C@]1(C(C)=O)CCCC1=O	.	?	-6%[14.2 µM]	.	.	.
CN(CCC#N)C(=O)COC(=O)c1c2c(nc3ccccc13)/C(=C\c1ccco1)CC2	13µM*	?	?	-21%	?	?
O=C(CCCCCN1C(=O)CCC1=O)Nc1ccc(Cl)c(C(F)(F)F)c1	-2%	-32%[14.3 µM]	1%	-20%	-64*	-28%
Cc1ccc(Cl)cc1N1CCN(C(=O)C2CCN(S(=O)(=O)c3cnc[nH]3)CC2)CC1	4%	2%	-28%[46.1 µM]	-2%	2	-16%
O=S(=O)(CCN1CCOCC1)c1ccc(Oc2ccc(S(=O)(=O)CCN3CCOCC3)cc2)cc1	3.5µM*	-1%	?	2.2µM*	-65*	?
Cc1ccccc1Nc1nc(-c2cccnc2)nc2ccccc12	?	.	.	-23%	10	?
Cc1ccc(Cl)cc1N1CCN(C(=O)C2CCN(S(C)(=O)=O)CC2)CC1	-14%	-28%[46.1 µM]	?	-7%	-64*	i
